We go through 1 compound from ChEMBL document CHEMBL2218924, “A broad activity screen in support of a chemogenomic map for kinase signalling research and drug discovery” (Biochem J, 2013).

Assay [1] addresses T1, Serine/threonine-protein kinase TAO3 (Homo sapiens) (UniProt Q9H2K8).
T1 sequence (whole entry): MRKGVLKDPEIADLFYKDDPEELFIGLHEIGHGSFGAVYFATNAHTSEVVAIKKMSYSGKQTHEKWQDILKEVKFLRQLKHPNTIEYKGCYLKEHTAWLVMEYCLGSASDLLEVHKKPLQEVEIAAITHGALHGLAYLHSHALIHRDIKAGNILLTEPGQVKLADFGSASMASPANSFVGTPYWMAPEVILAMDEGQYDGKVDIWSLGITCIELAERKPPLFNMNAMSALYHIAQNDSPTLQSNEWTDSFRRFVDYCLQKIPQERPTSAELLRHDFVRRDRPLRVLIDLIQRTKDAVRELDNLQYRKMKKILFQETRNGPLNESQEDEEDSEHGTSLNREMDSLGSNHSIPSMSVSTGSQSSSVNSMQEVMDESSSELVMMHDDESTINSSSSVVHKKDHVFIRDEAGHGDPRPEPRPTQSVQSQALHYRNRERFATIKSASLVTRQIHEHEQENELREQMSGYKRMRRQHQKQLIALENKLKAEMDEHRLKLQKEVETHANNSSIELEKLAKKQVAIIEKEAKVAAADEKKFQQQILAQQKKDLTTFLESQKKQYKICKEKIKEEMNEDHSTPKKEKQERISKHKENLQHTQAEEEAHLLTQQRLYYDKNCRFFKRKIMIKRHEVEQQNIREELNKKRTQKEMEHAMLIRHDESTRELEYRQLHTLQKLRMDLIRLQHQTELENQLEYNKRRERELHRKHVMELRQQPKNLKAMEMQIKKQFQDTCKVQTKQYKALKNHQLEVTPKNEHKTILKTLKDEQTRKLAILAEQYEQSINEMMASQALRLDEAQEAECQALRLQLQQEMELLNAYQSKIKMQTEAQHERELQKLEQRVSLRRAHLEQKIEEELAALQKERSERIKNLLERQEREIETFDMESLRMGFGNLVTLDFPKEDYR
Particulars: at 10 µM.

Assay [2] addresses T2, Serine/threonine-protein kinase TBK1 (Homo sapiens) (UniProt Q9UHD2).
T2 sequence (whole entry): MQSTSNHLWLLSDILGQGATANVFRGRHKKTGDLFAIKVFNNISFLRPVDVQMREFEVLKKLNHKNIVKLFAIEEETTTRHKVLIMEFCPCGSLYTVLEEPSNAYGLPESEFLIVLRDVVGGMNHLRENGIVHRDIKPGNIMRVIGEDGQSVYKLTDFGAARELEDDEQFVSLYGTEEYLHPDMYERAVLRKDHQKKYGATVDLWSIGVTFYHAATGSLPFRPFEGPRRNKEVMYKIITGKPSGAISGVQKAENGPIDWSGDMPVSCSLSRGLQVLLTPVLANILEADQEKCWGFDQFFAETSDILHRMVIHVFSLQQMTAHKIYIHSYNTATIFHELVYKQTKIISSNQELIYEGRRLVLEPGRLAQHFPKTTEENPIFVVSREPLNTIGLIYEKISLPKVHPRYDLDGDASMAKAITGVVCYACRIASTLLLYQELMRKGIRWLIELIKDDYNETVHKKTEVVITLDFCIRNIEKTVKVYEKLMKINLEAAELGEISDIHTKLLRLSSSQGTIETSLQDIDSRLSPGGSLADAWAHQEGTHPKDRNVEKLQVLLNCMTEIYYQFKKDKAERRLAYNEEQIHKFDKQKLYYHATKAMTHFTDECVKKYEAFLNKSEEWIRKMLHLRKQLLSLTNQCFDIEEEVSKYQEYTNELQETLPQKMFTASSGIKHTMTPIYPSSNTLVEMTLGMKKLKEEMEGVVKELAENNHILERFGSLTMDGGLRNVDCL
To be noted: at 1 µM.

Assay [3] addresses T2, Serine/threonine-protein kinase TBK1 (Homo sapiens). To be noted: at 10 µM.
Assay [4] addresses T3, TGF-beta receptor type-1 (Homo sapiens) (UniProt P36897).
T3 sequence (whole entry): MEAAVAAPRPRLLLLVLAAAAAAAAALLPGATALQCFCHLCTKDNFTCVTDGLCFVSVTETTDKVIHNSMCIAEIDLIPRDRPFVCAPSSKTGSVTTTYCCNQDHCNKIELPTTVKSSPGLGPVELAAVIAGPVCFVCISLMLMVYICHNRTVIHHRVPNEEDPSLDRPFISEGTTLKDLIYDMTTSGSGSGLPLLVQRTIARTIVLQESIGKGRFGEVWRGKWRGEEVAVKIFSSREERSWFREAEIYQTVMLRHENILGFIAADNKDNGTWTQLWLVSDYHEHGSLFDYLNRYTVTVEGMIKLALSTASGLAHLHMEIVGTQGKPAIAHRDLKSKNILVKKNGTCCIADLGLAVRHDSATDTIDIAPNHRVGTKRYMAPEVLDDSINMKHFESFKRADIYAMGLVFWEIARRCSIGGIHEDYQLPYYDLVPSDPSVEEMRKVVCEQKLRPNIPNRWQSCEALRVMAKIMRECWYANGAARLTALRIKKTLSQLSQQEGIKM
To be noted: at 10 µM.

Assay [5] deals with T4, Inhibitor of nuclear factor kappa-B kinase subunit alpha (Homo sapiens) (UniProt O15111).
T4 sequence (whole entry): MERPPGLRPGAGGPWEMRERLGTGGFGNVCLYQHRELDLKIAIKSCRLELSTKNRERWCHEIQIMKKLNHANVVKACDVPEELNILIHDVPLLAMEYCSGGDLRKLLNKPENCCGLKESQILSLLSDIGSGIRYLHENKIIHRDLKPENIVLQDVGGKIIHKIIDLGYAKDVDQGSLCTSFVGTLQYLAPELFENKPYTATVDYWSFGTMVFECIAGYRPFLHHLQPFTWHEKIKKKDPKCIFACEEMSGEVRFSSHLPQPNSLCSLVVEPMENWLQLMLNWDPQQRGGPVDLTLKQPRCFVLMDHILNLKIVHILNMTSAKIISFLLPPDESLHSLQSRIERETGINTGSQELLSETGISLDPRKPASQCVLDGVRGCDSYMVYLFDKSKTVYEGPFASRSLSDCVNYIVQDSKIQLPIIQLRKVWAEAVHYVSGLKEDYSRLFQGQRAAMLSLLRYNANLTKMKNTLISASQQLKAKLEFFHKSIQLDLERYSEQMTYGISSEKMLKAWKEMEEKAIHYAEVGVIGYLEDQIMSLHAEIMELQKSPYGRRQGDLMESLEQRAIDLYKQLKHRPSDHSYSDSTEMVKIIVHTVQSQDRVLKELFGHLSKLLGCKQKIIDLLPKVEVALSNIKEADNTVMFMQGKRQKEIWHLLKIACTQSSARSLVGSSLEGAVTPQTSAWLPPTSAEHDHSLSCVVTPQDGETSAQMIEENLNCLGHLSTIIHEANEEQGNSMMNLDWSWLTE
Particulars: at 1 µM.

Assay [6] addresses T4, Inhibitor of nuclear factor kappa-B kinase subunit alpha (Homo sapiens). Particulars: at 10 µM.
For assay [7], the target named is T5, Inhibitor of nuclear factor kappa-B kinase subunit beta (Homo sapiens) (UniProt O14920).
T5 sequence (whole entry): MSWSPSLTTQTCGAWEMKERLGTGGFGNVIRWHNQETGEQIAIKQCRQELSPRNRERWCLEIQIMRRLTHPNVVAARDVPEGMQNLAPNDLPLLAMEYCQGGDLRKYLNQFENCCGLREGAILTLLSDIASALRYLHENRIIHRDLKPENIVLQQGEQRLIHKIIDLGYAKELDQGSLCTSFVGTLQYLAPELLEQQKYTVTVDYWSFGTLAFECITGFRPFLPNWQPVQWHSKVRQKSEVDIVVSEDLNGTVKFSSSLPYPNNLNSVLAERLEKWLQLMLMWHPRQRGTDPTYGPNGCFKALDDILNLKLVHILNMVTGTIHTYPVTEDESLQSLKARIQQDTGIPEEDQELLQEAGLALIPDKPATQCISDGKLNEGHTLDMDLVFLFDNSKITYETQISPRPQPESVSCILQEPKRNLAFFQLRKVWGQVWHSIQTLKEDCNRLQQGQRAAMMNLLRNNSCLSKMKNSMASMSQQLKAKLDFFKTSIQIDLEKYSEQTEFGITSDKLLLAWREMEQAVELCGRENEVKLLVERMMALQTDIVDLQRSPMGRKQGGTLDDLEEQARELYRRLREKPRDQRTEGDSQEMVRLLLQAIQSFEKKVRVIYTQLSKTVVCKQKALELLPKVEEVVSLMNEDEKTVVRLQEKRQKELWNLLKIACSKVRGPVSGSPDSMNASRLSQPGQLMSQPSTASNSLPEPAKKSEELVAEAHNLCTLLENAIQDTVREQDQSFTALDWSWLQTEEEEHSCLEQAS
Particulars: at 1 µM.

For `c1ccc(-c2cnc(Nc3ccc(OCCN4CCCC4)cc3)s2)cc1`, the residual activity was 27% in assay [1]; 70% in assay [2]; 23% in assay [3]; 74% in assay [4]; 77% in assay [5]; 66% in assay [6]. Besides, in assay [7], the residual activity stood at 116%.
